# Records with an inconclusive call do not appear. A call without a number means that no potency is given here. The source made the active and inactive calls. Unless noted, calls come from the whole dose curve; as a rule, active = well fitted curve in the direction sought with a large enough effect; inconclusive = small, poorly fitted or top-dose-only effect, or another doubt; inactive = no such curve, though single readings can be large; an effect the other way counts as inactive or inconclusive.
# What was measured:
# [1] = Primary qHTS for inhibitors of nuclear receptor binding SET domain protein 2 (NSD2) in an RCH-ACV wild type WT cells (2C) (AID 1645877); details: RCH-ACV (leukaemia line) NSD2 WT (2C) viability, CellTiter-Glo, 72 h; series mostly up to 44.9 µM; note: nearly all actives have a fitted effect of over 70% in size; note: potency is the fitted concentration of half-maximal effect
# [2] = target: Glutathione peroxidase 1 (Homo sapiens) (UniProt P07203); experiment: Primary qHTS Assay for Inhibitors of Recombinant Selenoprotein Glutathione Peroxidase 1 (GPX1) (AID 1845191); details: recombinant GPX1, GR-coupled NADPH fluorescence, 15 min; series mostly up to 48.8 µM; note: nearly all actives have a fitted effect of over 65% in size
# In short: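 GR-coupled assay: compounds preincubated 30 min at room temperature with GPX1, then reaction started with CHP; final 10 nM GPX1, 1 mM GSH, 0.5 mM CHP, 0.5 mM NADPH, 100 nM GR, 0.01% BSA, pH 7.5 Tris buffer. NADPH fluorescence (340/450 nm) read at 0 and 15 min.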
# [3] = target: Phospholipid hydroperoxide glutathione peroxidase GPX4 (Homo sapiens) (UniProt P36969); experiment: Primary qHTS Assay for Inhibitors of Recombinant Selenoprotein Glutathione Peroxidase 4 (GPX4) (AID 1845192); details: recombinant GPX4, GR-coupled NADPH fluorescence, 15 min; series mostly up to 50 µM; note: nearly all actives have a fitted effect of over 65% in size
# In short: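 GR-coupled assay: recombinant GPX4 preincubated 30 min with compound at room temperature; final 200 nM GPX4, 1 mM GSH, 0.5 mM cumene hydroperoxide, 0.5 mM NADPH, 100 nM GR, 0.01% BSA, pH 7.5 Tris. NADPH fluorescence (340/450 nm) read at 0 and 15 min.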
# [4] = NCATS anti-infectives library activity on HEK293 viability as a counter-qHTS vs the C. elegans viability qHTS (AID 1745854); details: HEK293 viability counter-screen; series mostly up to 41.8 µM;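 note: HEK293 cells exposed to compounds for 24 hr before the viability read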
# In short: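 HEK293 cells (1,500/well) exposed 24 hr at 37C to 1:5 titrations, up to 41.7 uM final; counter-screen to a C. elegans viability qHTS. Viability by CellTiter-Glo luminescence after 10 min at room temperature; digitonin as control.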
# [5] = NCATS anti-infectives library activity on the primary C. elegans qHTS viability assay (AID 1745855; calls by dose curve); details: C. elegans worm area imaging, day 7; series mostly up to 41.8 µM
# In short: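 Viability read-out is GFP fluorescence of PE254-GFP-FLuc C. elegans, measured by laser cytometry (488 nm) at day 0, 3 and 7. Ten L1 worms per well were incubated 7 days at 21 °C with compounds and bacterial capsules in S medium.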
# [6] = target: Catechol O-methyltransferase (Homo sapiens) (UniProt P21964); experiment: Confirmatory Screen for Target Class Profiling of Small Molecule Inhibitors of Methyltransferases (AID 1745852); details: MTase-Glo luminescence, SAH detection, recombinant enzyme; measured here: COMT max response; stronger effect = lower value
# [7] = target: Guanidinoacetate N-methyltransferase (Homo sapiens) (UniProt Q14353); experiment: as above; details: MTase-Glo luminescence, SAH detection, recombinant enzyme; activity change, negative = inhibition: at 57.3 µM (top of the series) unless noted
# [8] = target: Nicotinamide N-methyltransferase (Homo sapiens) (UniProt P40261); experiment: as above; details: MTase-Glo luminescence, SAH detection, recombinant enzyme; measured here: NNMT max response; stronger effect = lower value
# [9] = target: Phenylethanolamine N-methyltransferase (Homo sapiens) (UniProt P11086); experiment: as above; details: MTase-Glo luminescence, SAH detection, recombinant enzyme; measured here: PNMT max response; stronger effect = lower value
# [10] = target: Metallo-beta-lactamase type 2 (Klebsiella pneumoniae) (UniProt C7C422); experiment: qHTS to identify inhibitors of the New Delhi Metallo-beta-lactamase (NDM): assay validation screen against the NCATS LOPAC Collection (AID 1794843); details: NDM-1 enzyme, nitrocefin hydrolysis, absorbance 485 nm; series mostly up to 38.4 µM;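 note: nitrocefin turnover by NDM-1 measured as 485 nm absorbance at plateau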
# In short: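 Nitrocefin hydrolysis (50 uM substrate stock) by NDM-1, 2 nM final, was followed by 485 nm absorbance after compound preincubation; buffer was 50 mM HEPES pH 7.0, 1 uM ZnSO4, 0.01% Tween20.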
# Sequence of Glutathione peroxidase 1 (Homo sapiens) (P07203 whole entry, looked up): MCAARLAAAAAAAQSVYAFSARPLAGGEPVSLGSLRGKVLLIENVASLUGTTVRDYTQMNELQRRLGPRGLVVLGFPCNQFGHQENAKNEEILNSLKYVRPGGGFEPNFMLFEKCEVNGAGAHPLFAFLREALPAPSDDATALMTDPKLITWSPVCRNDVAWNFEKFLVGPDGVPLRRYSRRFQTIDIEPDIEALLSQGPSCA
# Sequence of Phospholipid hydroperoxide glutathione peroxidase GPX4 (Homo sapiens) (P36969 whole entry, looked up): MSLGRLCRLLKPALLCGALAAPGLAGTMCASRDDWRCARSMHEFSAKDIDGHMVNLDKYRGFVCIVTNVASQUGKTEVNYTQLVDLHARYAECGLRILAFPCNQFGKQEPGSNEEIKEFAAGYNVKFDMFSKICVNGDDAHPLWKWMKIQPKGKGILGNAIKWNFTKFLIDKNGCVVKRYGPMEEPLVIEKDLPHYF
# Sequence of Phenylethanolamine N-methyltransferase (Homo sapiens) (P11086 whole entry, looked up): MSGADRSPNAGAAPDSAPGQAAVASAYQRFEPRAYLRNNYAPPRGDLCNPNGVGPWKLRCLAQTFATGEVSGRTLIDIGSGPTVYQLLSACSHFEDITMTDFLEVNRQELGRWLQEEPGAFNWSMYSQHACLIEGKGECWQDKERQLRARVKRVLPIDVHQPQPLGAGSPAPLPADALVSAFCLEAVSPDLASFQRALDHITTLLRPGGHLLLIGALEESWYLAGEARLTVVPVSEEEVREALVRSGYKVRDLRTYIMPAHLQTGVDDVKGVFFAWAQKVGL
# Sequence of Catechol O-methyltransferase (Homo sapiens) (P21964 whole entry, looked up): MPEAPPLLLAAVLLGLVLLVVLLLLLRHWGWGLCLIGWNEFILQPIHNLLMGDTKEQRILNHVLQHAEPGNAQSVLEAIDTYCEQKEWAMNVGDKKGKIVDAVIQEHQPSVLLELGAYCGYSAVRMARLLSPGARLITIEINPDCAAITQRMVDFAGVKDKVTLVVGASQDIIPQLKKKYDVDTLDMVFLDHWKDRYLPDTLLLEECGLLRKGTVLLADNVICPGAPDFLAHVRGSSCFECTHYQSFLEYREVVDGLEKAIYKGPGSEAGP
# Sequence of Nicotinamide N-methyltransferase (Homo sapiens) (P40261 whole entry, looked up): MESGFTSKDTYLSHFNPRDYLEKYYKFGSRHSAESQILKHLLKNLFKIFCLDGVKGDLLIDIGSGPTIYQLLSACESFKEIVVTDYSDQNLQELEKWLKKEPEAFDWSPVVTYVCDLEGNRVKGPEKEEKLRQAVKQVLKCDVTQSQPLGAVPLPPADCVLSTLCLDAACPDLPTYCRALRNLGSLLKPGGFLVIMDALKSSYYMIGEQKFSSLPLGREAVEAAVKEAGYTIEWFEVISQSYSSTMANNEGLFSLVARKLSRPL
# Sequence of Metallo-beta-lactamase type 2 (Klebsiella pneumoniae) (C7C422 whole entry, looked up): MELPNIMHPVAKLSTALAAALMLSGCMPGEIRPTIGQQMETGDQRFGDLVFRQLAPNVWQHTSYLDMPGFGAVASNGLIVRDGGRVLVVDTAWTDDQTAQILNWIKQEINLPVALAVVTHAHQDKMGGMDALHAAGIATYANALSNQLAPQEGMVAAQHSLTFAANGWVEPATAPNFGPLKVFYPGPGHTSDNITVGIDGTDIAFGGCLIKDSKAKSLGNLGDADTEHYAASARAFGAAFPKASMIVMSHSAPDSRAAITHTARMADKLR
structure (smiles),measurement,setting,value
COC1CC(O[C@H]2CC[C@]3(C=O)C4CC[C@]5(C)[C@@H](C6=CC(=O)OC6)CC[C@]5(O)[C@@H]4CC[C@]3(O)C2)OC(C)C1O[C@@H]1O[C@H](CO)[C@@H](O)[C@H](O)[C@H]1O (stereo not given in full),Potency,[1],0.0858 µM (active)
same,Potency,[2],inactive
same,Potency,[3],inactive
O=C(O)c1ccnc2cc(C(OCCN3CCCCC3)c3ccccc3Cl)[nH]c12 (stereo not given),Potency,[1],inactive
same,outcome,[4],inactive
same,Potency,[5],inactive
same,Potency,[2],inactive
same,Potency,[3],inactive
COc1ccc2c(c1)/C(=C/c1cnc[nH]1)C(=O)N2,Potency,[1],18.4 µM (active)
same,Potency,[2],inactive
CCc1c(C(=O)C(N)=O)c2c(OCC(=O)OC)cccc2n1Cc1ccccc1,Potency,[1],inactive
same,Potency,[2],inactive
same,Potency,[3],inactive
COC1=CC(=O)O[C@@H](CCc2ccccc2)C1,Potency,[1],inactive
same,Potency,[2],inactive
same,Potency,[3],inactive
CN1CCC[C@@H]1Cc1c[nH]c2ccc(Nc3ncccc3[N+](=O)[O-])cc12,Potency,[1],inactive
same,activity,[6],3.7%
same,"activity change, negative = inhibition",[7],2.94%
same,activity,[8],-4.11%
same,activity,[9],3.35%
same,Potency,[10],inactive
same,Potency,[2],inactive
CCN1C[C@]2(COC(=O)c3ccccc3N3C(=O)C[C@H](C)C3=O)CC[C@H](OC)[C@@]34[C@@H]5C[C@H]6[C@H](OC)[C@@H]5[C@](O)(C[C@@H]6OC)[C@](O)([C@@H](OC)[C@H]23)[C@@H]14,Potency,[1],inactive
same,Potency,[2],inactive
same,Potency,[3],inactive
CN1C(=O)c2ccccc2NC(=O)[C@]12O[C@@H]2c1ccccc1,Potency,[1],inactive
same,Potency,[2],inactive
CN[C@H]1[C@H](O)[C@H](O[C@@H]2[C@@H](O)[C@H](O[C@H]3O[C@H]([C@H](C)O)[C@@H](O)[C@H](O)[C@H]3N)[C@@H](N)C[C@H]2N)OC[C@@]1(C)O,Potency,[1],inactive
CC(=O)OC12C(O)C(C)C3(O)C4C=C(C)C(=O)C4CC(CO)=CC3C1C2(C)C (stereo not given),Potency,[1],inactive
same,Potency,[2],inactive
COC(=O)C1(C)CCC(O)C2(C)c3cc(O)c(C(C)C)cc3C(O)C(OC(C)=O)C12 (stereo not given),Potency,[1],inactive
same,Potency,[2],inactive
same,Potency,[3],inactive
CC(N)Cc1c[nH]c2ccccc12 (stereo not given),Potency,[1],inactive
same,Potency,[2],inactive
CC(C)(C)c1cc(C(C)(C)C)c2c(c1)C(O)(C(F)(F)F)C(=O)O2 (stereo not given),Potency,[1],inactive
same,Potency,[2],inactive
same,Potency,[3],inactive
CO[C@H]1[C@H](O)[C@H](O[C@H]2CC[C@]3(C)C4CC[C@]5(C)[C@H](C6=CC(=O)OC6)CC[C@]5(O)C4CC[C@@H]3C2)O[C@@H](C)[C@@H]1O (stereo not given in full),Potency,[1],0.0282 µM (active)
same,Potency,[2],inactive
same,Potency,[3],inactive
C=C[C@H]1[C@H](O[C@@H]2O[C@H](CO)[C@@H](O)[C@H](O)[C@H]2O)OC=C2C(=O)OCC[C@H]21,Potency,[1],inactive
same,Potency,[2],inactive
same,Potency,[3],inactive
